Only some compounds are listed: those with a hit (about 4% of all), similar ones and a draw of the others.
Beta apoptosis – blocks beta cell apoptosis. AID 435005. 0.8% of 300,000 active. protection from apoptosis, % (concentration not given with the values). INS-1E cytokine-induced death, ATP luminescence, 48 h; percent of positive-control rescue, neutral wells zero;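 active = Every replicate reaches about 75%, or at least half do and their mean reaches it too, limit read from the data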;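 also: 0% = cytokine-treated negative control wells and 100% = positive control rescue; higher means more ATP so stronger rescue from cytokine killing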
697 NFkB inh – inhibitors of the PMA/ionomycin-induced NF-kB reporter in 697 B cells; 697 B-cell NF-kB luciferase reporter, 16 h; inhibition, % at 4 µM; 0.33% of 330,000 active; AID 435022; in the data active = inhibition above about 35%
Jurkat NFkB inh – inhibitors of the PMA/ionomycin-induced NF-kB reporter in Jurkat cells; AID 435003; 0.53% of 330,000 active; PMA/ionomycin-induced NF-kB luciferase reporter, luminescence; inhibition, % at 4 µM; in the data active = inhibition above about 50%
Mdm2 MdmX PPI – inhibitors of human Mdm2/MdmX interaction | O15151+Q00987 | SaOS-2 split-luciferase Mdm2/MdmX complementation, luminescence | inhibition, % at 8 µM | 3% of 330,000 active | AID 485346;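 active = inhibition of at least 50% at 8 µM in the primary screen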
Target sequence (O15151 whole entry, looked up): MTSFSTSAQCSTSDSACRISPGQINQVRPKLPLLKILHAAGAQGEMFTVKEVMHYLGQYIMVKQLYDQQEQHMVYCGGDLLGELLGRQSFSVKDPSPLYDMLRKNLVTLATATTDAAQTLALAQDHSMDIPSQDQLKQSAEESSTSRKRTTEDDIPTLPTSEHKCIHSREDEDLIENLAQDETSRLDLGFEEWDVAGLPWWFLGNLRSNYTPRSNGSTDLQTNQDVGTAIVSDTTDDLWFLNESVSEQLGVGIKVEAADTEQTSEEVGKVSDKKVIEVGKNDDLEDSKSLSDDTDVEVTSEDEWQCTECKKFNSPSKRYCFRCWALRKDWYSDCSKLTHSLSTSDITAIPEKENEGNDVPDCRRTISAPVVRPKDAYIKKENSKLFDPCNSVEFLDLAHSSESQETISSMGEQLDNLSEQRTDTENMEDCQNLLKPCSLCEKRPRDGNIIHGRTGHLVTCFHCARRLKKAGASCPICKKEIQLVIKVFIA
Target sequence (Q00987 whole entry, looked up): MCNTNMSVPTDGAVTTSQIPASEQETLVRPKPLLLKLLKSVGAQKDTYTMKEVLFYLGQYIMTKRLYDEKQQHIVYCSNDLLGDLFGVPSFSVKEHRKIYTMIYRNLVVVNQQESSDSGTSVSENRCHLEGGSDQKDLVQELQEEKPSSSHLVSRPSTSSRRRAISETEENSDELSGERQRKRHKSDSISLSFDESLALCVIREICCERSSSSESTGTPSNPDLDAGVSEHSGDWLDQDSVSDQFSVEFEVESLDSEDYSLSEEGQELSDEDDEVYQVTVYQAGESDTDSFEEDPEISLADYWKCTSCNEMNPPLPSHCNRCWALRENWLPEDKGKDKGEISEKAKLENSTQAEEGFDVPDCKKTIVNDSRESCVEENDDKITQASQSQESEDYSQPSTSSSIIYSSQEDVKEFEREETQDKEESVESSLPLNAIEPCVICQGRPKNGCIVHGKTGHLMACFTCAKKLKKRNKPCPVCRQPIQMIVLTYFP
Gli-Sufu block – Gli-Sufu pathway antagonism. Sufu-KO-LIGHT fibroblasts, Gli luciferase reporter luminescence. inhibition, % at 5 µM. 0.74% of 340,000 active;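 active = inhibition above about 55%, limit read from the data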;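 also: 0% = DMSO-treated cells and 100% = wells with medium but no cells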
Mdm2 MdmX conf – confirmation of human Mdm2/MdmX interaction inhibitors; shares compounds with Mdm2 MdmX PPI; Mdm2-MdmX binding, luminescent assay; inhibition, % at 8 µM; 55% of 10,000 active; AID 489028; in the data active = inhibition above about 40%
FLuc counter – full-length luciferase inhibition in Mdm2/MdmX counter-screen | 77% of 6,200 active | shares compounds with Mdm2 MdmX PPI | inhibition, % at 8 µM | AID 504607 | SaOS-2 full-length luciferase counterscreen, luminescence;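 active = mean inhibition at 8 µM reaching about 37%, which flags the compound as non-specific, limit read from the data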;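 also: p53-null SaOS-2 cells with luciferase driven by a doxycycline-inducible promoter; compound on cells about two nights before reading with doxycycline added after day one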
The depositor's hits bear a star.

For COc1ccc(-c2cc(C(F)(F)F)n3nc(C(=O)Nc4c(C)n(C)n(-c5ccccc5)c4=O)cc3n2)cc1 the results were Gli-Sufu block 11.8.
For Nc1ncccc1C(=O)OCC(=O)N1CCN(S(=O)(=O)c2ccc(Cl)cc2)CC1 the results were Beta apoptosis -6.2, 697 NFkB inh -18.0, Jurkat NFkB inh -17.2, Mdm2 MdmX PPI 49.2 and Gli-Sufu block -6.2.
`Cc1ccc(C(=O)N2CCOCC2)cc1[N+](=O)[O-]` gave Beta apoptosis -7.2, 697 NFkB inh 12.5, Jurkat NFkB inh 9.7, Mdm2 MdmX PPI -0.9 and Gli-Sufu block -1.9.
C=CC[C@@H](CC(=O)N(CCO)Cc1ccccc1)C(=O)N[C@H](COC(=O)[C@@H](CC=C)Cc1ccc(F)cc1)Cc1ccccc1 was read as Beta apoptosis 6.2, 697 NFkB inh 5.4, Jurkat NFkB inh -8.6, Mdm2 MdmX PPI 70.2*, Gli-Sufu block -25.3 and Mdm2 MdmX conf 14.3.
Screening O=C(Nc1ccc2c(c1)OCCO2)c1ccccc1F returned Beta apoptosis 1.4, 697 NFkB inh -128.6, Jurkat NFkB inh -92.8, Mdm2 MdmX PPI -23.9 and Gli-Sufu block -68.2.
`CC(OC(=O)C1CCCC1)C(=O)Nc1ccc(C(N)=O)cc1` (centres undefined) gave Beta apoptosis 1.2, 697 NFkB inh 19.7, Jurkat NFkB inh 4.5, Mdm2 MdmX PPI 4.0 and Gli-Sufu block -16.0.
For O=C(N/N=C(\Cc1ncc[nH]1)c1ccccc1)c1ccncc1 the results were Beta apoptosis 100.8*, 697 NFkB inh 17.1, Jurkat NFkB inh 12.1, Mdm2 MdmX PPI 66.5*, Gli-Sufu block -5.1, Mdm2 MdmX conf 62.9* and FLuc counter 30.3.
`CCc1nn(CC(=O)NC(C)CCc2ccccc2)c(=O)c2cc3cc(F)ccc3n12` (centres undefined) gave Beta apoptosis 9.2, 697 NFkB inh -5.5, Jurkat NFkB inh -6.0, Mdm2 MdmX PPI 55.0*, Gli-Sufu block 6.7 and Mdm2 MdmX conf 10.6.
`CC1(C)CC(=O)C2=C(C1)N=C1c3ccccc3C(=O)C1C2c1ccc(Cl)cc1` (centres undefined) gave Beta apoptosis 1.4, 697 NFkB inh -32.2, Jurkat NFkB inh -3.8, Mdm2 MdmX PPI 56.3*, Gli-Sufu block 2.8 and Mdm2 MdmX conf 13.7.
N/C(=N\OC(=O)c1ccc2ccccc2c1)c1ccccc1Cl was read as Beta apoptosis -6.3, 697 NFkB inh -140.0, Jurkat NFkB inh -101.9, Mdm2 MdmX PPI 100.3*, Gli-Sufu block -52.1, Mdm2 MdmX conf 68.0* and FLuc counter 77.5*.
CCN(CC)CCN(C(=O)c1ccc2c(c1)CCCC2)c1nc2cc(OC)c(OC)cc2s1 was read as Beta apoptosis 1.2, 697 NFkB inh -6.6, Jurkat NFkB inh 23.1, Mdm2 MdmX PPI 52.6*, Gli-Sufu block 35.1, Mdm2 MdmX conf 46.4* and FLuc counter 36.8*.
For CC(=O)c1ccc(OCc2cc(C(=O)NC3CCCCC3)no2)cc1 the results were Beta apoptosis -5.3, 697 NFkB inh -43.5, Jurkat NFkB inh -39.2, Mdm2 MdmX PPI -34.2 and Gli-Sufu block -14.9.
COc1cc(NS(=O)(=O)c2ccc3c(c2)C(C)(C)C(=O)N3C)cc(OC)c1 was read as Beta apoptosis 2.4, 697 NFkB inh -11.7, Jurkat NFkB inh -6.5, Mdm2 MdmX PPI -44.3 and Gli-Sufu block 0.9.
O=C(c1cc2ccccc2cc1O)N1CCN(c2cccc(Cl)c2)CC1 was read as 697 NFkB inh 0.7, Jurkat NFkB inh 1.8, Mdm2 MdmX PPI -1.9 and Gli-Sufu block -6.1.
For COc1ccc(-c2nc(N)nc(C)c2Oc2ccccc2Br)c(O)c1 the results were Beta apoptosis -11.1, 697 NFkB inh -17.6, Jurkat NFkB inh 22.8, Mdm2 MdmX PPI 66.9*, Gli-Sufu block 1.9, Mdm2 MdmX conf 65.2* and FLuc counter 52.7*.
Screening CC1(C)CC(=O)C2=C(C1)N1C(=C(C#N)C2c2ccc(Cl)cc2)N=C(N)c2ccccc21 (centres undefined) returned Beta apoptosis -3.8, 697 NFkB inh -38.9, Jurkat NFkB inh -12.4, Mdm2 MdmX PPI 55.5*, Gli-Sufu block -0.3 and Mdm2 MdmX conf -0.4.
COC1(OC)C=CC(=O)C=C1NC(=O)c1ccccc1OC(C)=O was read as Beta apoptosis 36.3, 697 NFkB inh -106.1, Jurkat NFkB inh 10.8, Mdm2 MdmX PPI 82.1*, Gli-Sufu block -9.5, Mdm2 MdmX conf 66.5* and FLuc counter 35.6.

High-throughput results as filed in PubChem BioAssay.
